Assay outcomes deposited in PubChem BioAssay by several laboratories.
MLLE-PAM2 inh: blocks PAM2 peptide binding to the PABP1 MLLE domain | P11940 | GST-MLLE / FITC-PAM2 fluorescence polarization | inhibition, % at 20 µM | 360,000 compounds, 0.36% hits | AID 588489; in the data active means inhibition above about 35%, passing the limit was not always enough;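 further: plate controls were DMSO wells with GST-MLLE for no effect and wells lacking GST-MLLE protein for full effect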
eIF4H FP inh: inhibitors of RNA binding by human eIF4H | eIF4H fluorescence polarization binding assay | inhibition, % at 35 µM | AID 2012 | 290,000 compounds, 0.94% hits;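 further: calls also rest on retests at 20 µM and on dose response follow-up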
PERK inh: inhibitors of human PERK kinase | Q9NZJ5 | 220,000 compounds, 0.17% hits | inhibition, % at 5.6 µM | CHO PERK-DD fusion, SEAP luminescence translation reporter;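 active means inhibition above the mean inhibition of all tested compounds plus 3 SD, set separately per screening campaign, cut at about 2.9% in these data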;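 further: PERK kinase domain activated by AP20187 dimerizer at 100 nM; 0% = DMSO with dimerizer and 100% = rapamycin at 8.4 µM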
PABP polyA inh: PABP-poly(A) binding inhibition; P11940; calls only at 35 µM; AID 2014; PABP-poly(A) RNA binding, fluorescence polarization; 290,000 compounds, 1% hits;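 further: calls also rest on retests at 20 µM and on dose response follow-up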
eIF4E-4G inh: blocks eIF4E binding to eIF4G; TR-FRET eIF4E-eIF4GI(517-606) binding, 2 h; inhibition, % at 21.7 µM; AID 782; 220,000 compounds, 0.37% hits; P63073+Q04637;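 active means inhibition above about 30%, limit read from the data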;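 further: 0% = full FRET control wells and 100% = background wells lacking eIF4GI fragment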
Target sequence (P63073 whole entry, looked up, the tested form may be a part): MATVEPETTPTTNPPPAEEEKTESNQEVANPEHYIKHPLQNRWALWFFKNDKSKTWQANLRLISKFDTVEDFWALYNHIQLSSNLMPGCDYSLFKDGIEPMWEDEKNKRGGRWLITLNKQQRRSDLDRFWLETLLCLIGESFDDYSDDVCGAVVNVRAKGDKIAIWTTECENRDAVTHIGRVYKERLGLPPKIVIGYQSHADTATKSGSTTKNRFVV
Target sequence (Q04637 whole entry, looked up, the tested form may be a part): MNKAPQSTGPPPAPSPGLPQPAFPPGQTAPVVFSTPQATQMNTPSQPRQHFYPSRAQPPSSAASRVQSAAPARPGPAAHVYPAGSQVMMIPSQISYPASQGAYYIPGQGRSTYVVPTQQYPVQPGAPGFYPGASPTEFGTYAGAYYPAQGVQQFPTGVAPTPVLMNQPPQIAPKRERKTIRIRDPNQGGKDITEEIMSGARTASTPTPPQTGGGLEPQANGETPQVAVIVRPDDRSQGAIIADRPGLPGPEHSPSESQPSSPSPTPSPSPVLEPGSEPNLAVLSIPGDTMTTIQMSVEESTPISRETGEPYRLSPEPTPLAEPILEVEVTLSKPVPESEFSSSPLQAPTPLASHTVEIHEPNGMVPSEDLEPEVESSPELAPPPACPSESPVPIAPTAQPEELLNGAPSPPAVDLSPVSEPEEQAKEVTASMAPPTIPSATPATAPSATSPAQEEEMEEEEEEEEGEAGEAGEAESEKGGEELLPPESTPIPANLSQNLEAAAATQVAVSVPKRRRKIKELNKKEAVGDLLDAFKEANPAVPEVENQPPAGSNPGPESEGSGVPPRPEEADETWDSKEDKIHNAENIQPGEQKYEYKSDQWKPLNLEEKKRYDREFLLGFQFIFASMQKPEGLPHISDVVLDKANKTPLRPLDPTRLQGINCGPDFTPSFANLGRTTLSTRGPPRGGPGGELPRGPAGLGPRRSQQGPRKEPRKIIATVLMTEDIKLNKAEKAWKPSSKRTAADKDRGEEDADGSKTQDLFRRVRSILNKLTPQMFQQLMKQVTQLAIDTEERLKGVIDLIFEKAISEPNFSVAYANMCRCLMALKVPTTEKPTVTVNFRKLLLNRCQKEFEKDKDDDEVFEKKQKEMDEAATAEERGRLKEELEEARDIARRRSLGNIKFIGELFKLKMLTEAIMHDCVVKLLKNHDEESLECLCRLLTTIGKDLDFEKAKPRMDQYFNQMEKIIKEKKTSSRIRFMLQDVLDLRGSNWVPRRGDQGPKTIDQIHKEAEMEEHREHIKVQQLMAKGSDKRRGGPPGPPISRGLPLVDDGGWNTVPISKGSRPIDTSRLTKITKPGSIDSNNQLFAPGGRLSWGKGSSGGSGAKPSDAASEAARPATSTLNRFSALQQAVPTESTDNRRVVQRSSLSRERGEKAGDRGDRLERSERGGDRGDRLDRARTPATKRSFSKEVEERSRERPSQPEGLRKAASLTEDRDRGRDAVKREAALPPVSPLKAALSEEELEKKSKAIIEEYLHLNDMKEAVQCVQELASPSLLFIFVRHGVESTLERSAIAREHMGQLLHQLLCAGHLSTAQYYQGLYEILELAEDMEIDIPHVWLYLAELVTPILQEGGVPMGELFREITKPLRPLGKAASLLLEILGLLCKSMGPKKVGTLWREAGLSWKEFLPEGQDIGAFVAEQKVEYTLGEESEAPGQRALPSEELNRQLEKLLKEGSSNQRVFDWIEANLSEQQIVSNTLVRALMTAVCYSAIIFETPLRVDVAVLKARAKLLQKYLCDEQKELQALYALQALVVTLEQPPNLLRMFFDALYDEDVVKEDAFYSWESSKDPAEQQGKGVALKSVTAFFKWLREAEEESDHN
Active calls of the source: *; i = inactive; ? = inconclusive; · = no result shown; + = active, no number. Most compounds without a hit are left out; they make up all but 1.6% or so of the library. Unless noted, how the calls were made is not given here.

SMILES	MLLE-PAM2 inh	eIF4H FP inh	PERK inh	PABP polyA inh	eIF4E-4G inh
CCN1C(=O)[C@@H]2[C@@H](c3ccc(-c4ccc(C(C)=O)cc4)c(OC)c3)N3CCCC[C@@]3(C(=O)OC)[C@@H]2C1=O	2	·	·	·	·
COc1ccc(Cl)c2sc(N(CCN(C)C)C(=O)CCS(=O)(=O)c3ccc(C)cc3)nc12	0	·	·	·	·
N#Cc1ccccc1S(=O)(=O)N1CCN(CC(O)c2ccccc2)CC1 (centres undefined)	9	7.2*	0	i	-2
C=CCn1c(O)c(CN2CCN(Cc3ccccc3)CC2)c(C)c(C#N)c1=O	64	126*	0	i	-3
CCc1ccc(/C=C2\CN(CC)Cc3c2nc2ccccc2c3C(=O)O)cc1	18	?	0	?	-6
N#Cc1ccccc1CN1C(=O)S/C(=C/c2cccn2-c2ccc(C(=O)O)cc2)C1=O	13	77	1	i	-4
O=C(NC(=S)Nc1ccc(Cc2ccncc2)cc1)c1ccccc1Cl	43*	2	1	i	-4
O=C(/C=C/c1cn(CC(O)CN2CCOCC2)c2ccccc12)c1cccs1 (centres undefined)	·	98	0	+	3
COc1ccccc1NS(=O)(=O)c1cc(NC(=O)Nc2cccc(C)c2)ccc1N1CCCCC1	38*	6	0	i	13
CC(Sc1ccc2c(c1)OCCO2)C(=O)Nc1ncc(Cl)cc1Cl (centres undefined)	43*	3	0	i	3
CC1(CO)COC(c2ccccc2)=N1 (centres undefined)	18	5	0	i	-2
O=C(CCNC(=O)Cn1ccc2ccccc2c1=O)NCC1CCCC1c1ccccc1 (centres undefined)	-1	-1	0	i	2
Cc1ccc(NC(=O)CN(C)CC(=O)Nc2ccccc2C#N)cc1	15	+	-1	i	-5
NC1=CC(=O)c2cccc3cccc1c23	·	?	0	?	·
CC(C)C(=O)Nc1cccc(COc2ccc(CN(CCc3ccccc3)C(=O)OC(C)(C)C)cc2)c1	-3	·	·	·	·
Cc1cc2nc3c(=O)[nH]c(=O)[nH]c3nc2c([N+](=O)[O-])c1N	191	?	1	i	50*
CCCC(=O)Nc1cc(-c2nn(C)c(=O)c3ccccc23)ccc1N1CCOCC1	-4	0	-1	i	-1
CC1(C)CC(=O)c2cc(OCC(=O)N3CCCCCC3)ccc2O1	1	8	0	i	1
COc1ccccc1N1CCN(/N=C/c2c(C)nn(-c3ccccc3)c2C)CC1	41*	-6	-1	i	-4
COc1ccc(N=C2SCC(=O)N2C)cc1	-6	·	·	·	·
Cn1c(=O)oc2cc(S(=O)(=O)Nc3cccc4c3CCCC4)ccc21	-7	62*	-1	+	9
CCCCOC(=O)CCn1[nH]c(=O)c2ccccc2c1=O	4	-9	0	i	-10
CCC(=O)Nc1ccc(Cl)c(NC(=S)NC(=O)COc2ccccc2)c1	39*	-4	1	i	-2
Cc1sc(NC(=O)CCCC(=O)O)c(C(N)=O)c1-c1ccccc1	35*	73	0	i	-1
O=C(O)c1ccc2c(c1)CCC2	5	3.3*	0	+	-3
SMILES	MLLE-PAM2 inh	eIF4H FP inh	PERK inh	PABP polyA inh	eIF4E-4G inh
CN(C)CCCN1C(=O)c2cccc3c([N+](=O)[O-])ccc(c23)C1=O	57*	?	-1	i	7
COc1ccc(N2CCN(C(=O)/C=C/[C@H]3O[C@@H](n4ccc(=O)[nH]c4=O)[C@H](O)[C@@H]3O)CC2)cc1	7	·	·	·	·
Cc1[nH]c2ccc(C(=O)O)cc2c1C	4	-5	0	i	-10
CCN(CC(=O)Nc1ccccc1OC)Cc1csc(CC(=O)Nc2ccc(C)cc2)n1	-9	·	·	·	·
Oc1c(Br)cc(/C=N/n2c(-c3ccccc3)n[nH]c2=S)c(Br)c1O	·	85*	·	+	·
O=C(NC(=S)N1CCCc2ccccc21)c1ccc(Br)cc1	47*	28	0	i	7
Cc1ccccc1C1C(C#N)=C2N=C(N)c3c(sc4c3CCCCC4)N2C2=C1C(=O)CC(C)(C)C2 (centres undefined)	13	114*	0	i	-16
O=C(Nc1ccccc1)N1CCSc2cc(Cl)ccc21	4	2	3.1*	i	0
O/N=C\c1ccc2noc(-c3ccc(Cl)cc3)c2c1	3	-11	·	i	·
Cc1[nH]n(-c2ccccc2)c(=S)c1C=Nc1cccc([N+](=O)[O-])c1	-12	4	0	i	55*
CN1CCN(CCc2nc3cc(NC(=O)COc4ccccc4)ccc3n2C)CC1	5	-3	0	i	-6
Cc1ccc(OCC(O)CN2CC3(C)CC2CC(C)(C)C3)cc1 (centres undefined)	4	13*	0	+	5
O=C1N/C(=C/c2ccco2)C(=O)N1Cc1ccccc1F	7	96*	1	+	10
COC(=O)/C(=C\c1ccc([N+](=O)[O-])o1)NC(=O)c1ccccc1	-6	128	1	+	-4
CC(=O)c1c(C)nc(-c2ccc(Cl)cc2)nc1N	9	10	0	i	15
C=CCc1c(C)nc(SCc2nc3ccccc3c(=O)[nH]2)[nH]c1=O	22	-8	1	i	-3
O=C(Nc1ccc(Cl)c(Cl)c1)Nc1ccc([N+](=O)[O-])cn1	-1	2	1	i	14
CCN1/C(=C2\OC(=S)N(C)C2=O)C=Cc2ccccc21	-23	11	1	i	3
Cc1cc(/C=N/NC(=O)COc2cccc3cccnc23)c(C)n1-c1ccc(O)cc1	7	60	1	+	-4
Nc1ccc(/C=C/C(=O)c2ccco2)cc1	-124	54*	0	+	-5
O=c1ccn([C@@H]2O[C@H](CNCc3c(OCc4ccccc4F)ccc4ccccc34)[C@@H](O)[C@H]2O)c(=O)[nH]1	-12	·	·	·	·
CC(C)C(NC(=O)c1ccc(F)cc1)C(=O)NC1(C)CCS(=O)(=O)C1 (centres undefined)	3	·	·	·	·
COc1ccc(C2C3=C(CC(C)(C)CC3=O)Nc3c2c(=O)n(C)c(=O)n3C)cc1OC (centres undefined)	3	+	0	i	-3
Cc1ccccc1NS(=O)(=O)c1ccc(C(=O)NCC(c2ccco2)N2CCCCC2)cc1 (centres undefined)	5	·	·	·	·
Cc1cccc(/C=N/n2c(-c3ccco3)n[nH]c2=S)c1	-52	5	3.5*	i	14
COc1ccc(C(=O)OCC[N+]2(C)CCOCC2)cc1	-131	4	0	i	31*
Nc1nc2c(nnn2C2CC(O)C(CO)O2)c(=O)[nH]1 (centres undefined)	-8	·	·	·	·
Oc1c(Cl)cc(Cl)c2cccnc12	10	19	0	i	2
